PubChem BioAssay
Calls of active or inactive are those of the source.

How the values were obtained:
[1] = test system: Plasmodium falciparum Sir2 (PF13_0152, Sir2A); assay: pfSir2 binders on small-molecule microarrays, primary screen, biochemical, small-molecule microarray, 635 nm fluorescence (AID 1098); details: small-molecule microarray binding, fluorescence 635 nm; higher = more signal;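 also: score merges spot fluorescence intensity with its signal-to-noise ratio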
[2] = small-molecule microarray binders of probe aDKK1, primary screen, biochemical, biotinylated probe, 635/667 nm fluorescence (AID 1099); details: higher = more signal;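 also: score merges 667nm spot fluorescence with signal to noise across triplicate slides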
[3] = small-molecule microarray binders of probe aCHRDL2, primary screen, biochemical, biotinylated probe, 635/667 nm fluorescence (AID 1100); details: higher = more signal
[4] = splicing luciferase reporter signal modulators, primary screen, spliceosome inhibition project, cell-based, HEK293, splice +/- reporter (AID 1101); details: luminescence, 24 h, higher = more signal, called active from +8 up or from −8 down;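 also: HEK293 cells carrying a splicing-competent luciferase reporter gene; test concentration not given here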
[5] = target: Fibroblast growth factor 10 (Homo sapiens) (UniProt O15520); assay: FGF10 binders on small-molecule microarrays, primary screen, biochemical, small-molecule microarray, 635 nm fluorescence (AID 1102); details: FGF10 binding, fluorescence 635 nm, higher = more signal
Fibroblast growth factor 10 (Homo sapiens), sequence (O15520 whole entry, looked up): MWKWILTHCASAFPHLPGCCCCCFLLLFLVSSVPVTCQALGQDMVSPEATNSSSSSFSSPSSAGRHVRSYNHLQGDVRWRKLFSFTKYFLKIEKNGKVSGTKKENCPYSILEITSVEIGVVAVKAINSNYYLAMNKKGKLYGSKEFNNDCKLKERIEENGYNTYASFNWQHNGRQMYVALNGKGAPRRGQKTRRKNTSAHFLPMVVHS

[6] = test system: glycogen synthase kinase-3 (GSK3A per assay name; protocol says GSK3B); assay: GSK3 binders on small-molecule microarrays, primary screen, biochemical, small-molecule microarray, 635 nm fluorescence, GSK3A (AID 1103); details: small-molecule microarray binding, fluorescence 635 nm; higher = more signal; also: the record names both GSK3A and GSK3B
[7] = target: Epidermal growth factor receptor (Homo sapiens) (UniProt P00533); assay: EGFR binders on small-molecule microarrays, primary screen, biochemical, small-molecule microarray, 635 nm fluorescence (AID 1104); details: EGFR binding, higher = more signal;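 also: score merges 667 nm emission intensity with spot signal to noise over triplicate slides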
Epidermal growth factor receptor (Homo sapiens), sequence (P00533 whole entry, looked up): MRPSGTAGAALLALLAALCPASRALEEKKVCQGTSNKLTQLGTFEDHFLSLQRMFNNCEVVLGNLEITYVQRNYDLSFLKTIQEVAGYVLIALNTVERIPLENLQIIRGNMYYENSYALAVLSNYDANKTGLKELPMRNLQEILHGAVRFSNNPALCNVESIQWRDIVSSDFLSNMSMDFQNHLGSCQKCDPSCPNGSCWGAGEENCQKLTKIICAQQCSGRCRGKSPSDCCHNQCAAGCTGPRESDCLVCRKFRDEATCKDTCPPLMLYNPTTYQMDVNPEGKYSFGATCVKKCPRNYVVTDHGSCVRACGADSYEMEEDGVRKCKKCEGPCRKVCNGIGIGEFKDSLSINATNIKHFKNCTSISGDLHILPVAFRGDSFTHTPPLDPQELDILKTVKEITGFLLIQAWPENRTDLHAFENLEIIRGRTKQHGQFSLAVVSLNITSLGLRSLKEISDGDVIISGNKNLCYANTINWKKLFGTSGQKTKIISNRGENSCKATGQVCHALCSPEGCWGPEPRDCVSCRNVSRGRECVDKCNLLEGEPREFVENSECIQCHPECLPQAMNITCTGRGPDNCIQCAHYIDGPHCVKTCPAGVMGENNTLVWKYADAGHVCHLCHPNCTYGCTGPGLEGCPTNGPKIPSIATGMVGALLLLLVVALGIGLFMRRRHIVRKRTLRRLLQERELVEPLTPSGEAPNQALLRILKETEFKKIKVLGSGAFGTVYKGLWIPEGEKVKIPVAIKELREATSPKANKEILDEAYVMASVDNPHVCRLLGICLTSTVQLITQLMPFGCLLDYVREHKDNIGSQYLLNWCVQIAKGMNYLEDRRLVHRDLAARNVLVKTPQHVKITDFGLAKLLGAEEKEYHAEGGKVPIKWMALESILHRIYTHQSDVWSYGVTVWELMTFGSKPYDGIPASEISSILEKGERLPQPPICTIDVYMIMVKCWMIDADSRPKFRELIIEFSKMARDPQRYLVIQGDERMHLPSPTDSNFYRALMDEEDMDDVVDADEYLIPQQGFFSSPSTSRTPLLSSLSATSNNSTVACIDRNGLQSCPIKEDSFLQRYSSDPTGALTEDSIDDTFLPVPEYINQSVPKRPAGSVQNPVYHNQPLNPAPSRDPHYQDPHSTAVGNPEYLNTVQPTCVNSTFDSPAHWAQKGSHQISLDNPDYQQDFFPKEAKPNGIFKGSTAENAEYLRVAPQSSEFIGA

[8] = target: Follistatin-related protein 3 (Homo sapiens) (UniProt O95633); assay: FSTL3 binders on small-molecule microarrays, primary screen, biochemical, small-molecule microarray, 635 nm fluorescence (AID 1105); details: FSTL3 binding, higher = more signal;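 also: score merges emission near 667 nm and signal to noise per printed spot across three slides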
Follistatin-related protein 3 (Homo sapiens), sequence (O95633 whole entry, looked up): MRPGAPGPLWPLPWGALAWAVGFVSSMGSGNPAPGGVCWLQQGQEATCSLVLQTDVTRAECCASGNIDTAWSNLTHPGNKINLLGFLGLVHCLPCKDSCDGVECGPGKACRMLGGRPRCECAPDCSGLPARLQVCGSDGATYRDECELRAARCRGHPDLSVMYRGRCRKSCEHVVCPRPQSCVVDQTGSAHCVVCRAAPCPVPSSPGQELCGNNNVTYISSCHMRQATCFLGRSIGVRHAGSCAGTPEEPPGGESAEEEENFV

[9] = target: Dickkopf-related protein 1 (Homo sapiens) (UniProt O94907); assay: DKK1 binders on small-molecule microarrays, primary screen, biochemical, small-molecule microarray, 635 nm fluorescence scan (AID 1106); details: DKK1 binding, higher = more signal;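 also: score merges emission near 667 nm with signal to noise over three replicate slides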
Dickkopf-related protein 1 (Homo sapiens), sequence (O94907 whole entry, looked up): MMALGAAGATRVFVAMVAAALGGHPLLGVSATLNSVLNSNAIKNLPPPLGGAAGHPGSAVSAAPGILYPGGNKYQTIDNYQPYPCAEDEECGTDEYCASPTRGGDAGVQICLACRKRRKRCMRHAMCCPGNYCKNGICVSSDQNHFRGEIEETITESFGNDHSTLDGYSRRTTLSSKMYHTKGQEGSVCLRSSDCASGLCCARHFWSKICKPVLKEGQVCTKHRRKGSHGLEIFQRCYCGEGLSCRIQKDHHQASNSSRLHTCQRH

[10] = test system: Inhibin beta A chain (activin A); assay: INHBA (activin A) binders on microarrays, primary screen, biochemical, small-molecule microarray, 635 nm fluorescence scan (AID 1107); details: small-molecule microarray binding, higher = more signal;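 also: mouse activin A protein probed at 4.33 µg/mL on printed slides; score merges bound-protein fluorescence near 667 nm with spot signal-to-noise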
[11] = test system: Human papillomavirus type 1a protein E7 (residues 44-93); assay: HPV1a E7 fragment binders on microarrays, primary screen, biochemical, small-molecule microarray, residues 44-93, 635 nm fluorescence (AID 1108); details: small-molecule microarray binding, fluorescence 635 nm; higher = more signal;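 also: E7 fragment applied at 1 µg/mL in TBST for 1 h at 4 C; score combines spot fluorescence with its signal to noise ratio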
[12] = modulators of HCV replicon luciferase signal, primary screen, HCV replication inhibitor project, Huh7 cells, luciferase reporter (AID 1109); details: 48 h, higher = more signal;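 also: huh7 hepatoma cells harbouring a luciferase neomycin HCV replicon reporter; luciferase luminescence as measure of HCV replicon replication; test concentration not given here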
[13] = target: Left-right determination factor 2 (Homo sapiens) (UniProt O00292); assay: LEFTY2 binders on small-molecule microarrays, primary screen, biochemical, small-molecule microarray, 635 nm fluorescence scan (AID 1110); details: LEFTY2 binding, higher = more signal
Left-right determination factor 2 (Homo sapiens), sequence (O00292 whole entry, looked up): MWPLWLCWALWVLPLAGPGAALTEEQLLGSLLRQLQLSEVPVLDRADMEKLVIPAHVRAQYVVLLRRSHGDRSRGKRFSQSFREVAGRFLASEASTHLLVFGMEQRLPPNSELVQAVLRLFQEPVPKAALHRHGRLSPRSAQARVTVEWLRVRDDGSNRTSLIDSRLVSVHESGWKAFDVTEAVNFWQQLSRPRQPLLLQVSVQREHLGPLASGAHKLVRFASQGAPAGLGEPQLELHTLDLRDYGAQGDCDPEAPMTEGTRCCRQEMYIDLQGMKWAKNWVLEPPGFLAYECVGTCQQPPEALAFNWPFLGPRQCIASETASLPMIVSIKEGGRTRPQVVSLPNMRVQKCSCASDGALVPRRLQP

[14] = target: Calmodulin-1 (Homo sapiens) (UniProt P0DP23); assay: CALM1 binders on microarrays, EGTA buffer, profiling panel, biochemical, small-molecule microarray, Cy5-labelled CALM1 (AID 1111); details: Cy5-CALM1 binding fluorescence, higher = more signal;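 also: labelled calmodulin applied in Tris saline Tween buffer holding calcium plus EGTA and DTT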
[15] = target: Calmodulin-1 (Homo sapiens) (UniProt P0DP23); assay: calcium-bound CALM1 binders on microarrays, profiling panel, artefact control for SMM control-protein annotation, biochemical, small-molecule microarray, Cy5-labelled CALM1, plus calcium (AID 1112); details: Cy5-CALM1 binding fluorescence, higher = more signal;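 also: score merges spot fluorescence with signal to noise from triplicate slides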
[16] = small-molecule microarray binders of probe aWnt5a, primary screen, biochemical, biotinylated probe, 635/667 nm fluorescence (AID 1113); details: higher = more signal;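 also: score merges 667 nm fluorescence intensity with signal-to-noise per printed feature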
[17] = small-molecule microarray binders of probe aShh, primary screen, biochemical, biotinylated probe, 635/667 nm fluorescence (AID 1114); details: higher = more signal;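 also: probe is biotin-labelled aShh protein from a stem cell growth factor screen; measures binding of labelled protein to compounds printed on the slide; score merges feature fluorescence at 667 nm with signal-to-noise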
[18] = small-molecule microarray binders of probe aNog, primary screen, biochemical, biotinylated probe, 635/667 nm fluorescence (AID 1115); details: higher = more signal;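 also: probe is biotinylated aNog protein used at 0.15 µg/mL for 1 h at 4 C; z-score combines 667 nm fluorescence of each spot with its signal to noise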
[19] = target: Torsin-1A-interacting protein 1 (Homo sapiens) (UniProt Q5JTV8); assay: LAP1 binders from COS7 cell lysate, primary screen, small-molecule microarray, 635/667 nm fluorescence (AID 1116); details: COS7-hLAP1 lysate binding, 635 nm fluorescence, higher = more signal
Torsin-1A-interacting protein 1 (Homo sapiens), sequence (Q5JTV8 whole entry, looked up): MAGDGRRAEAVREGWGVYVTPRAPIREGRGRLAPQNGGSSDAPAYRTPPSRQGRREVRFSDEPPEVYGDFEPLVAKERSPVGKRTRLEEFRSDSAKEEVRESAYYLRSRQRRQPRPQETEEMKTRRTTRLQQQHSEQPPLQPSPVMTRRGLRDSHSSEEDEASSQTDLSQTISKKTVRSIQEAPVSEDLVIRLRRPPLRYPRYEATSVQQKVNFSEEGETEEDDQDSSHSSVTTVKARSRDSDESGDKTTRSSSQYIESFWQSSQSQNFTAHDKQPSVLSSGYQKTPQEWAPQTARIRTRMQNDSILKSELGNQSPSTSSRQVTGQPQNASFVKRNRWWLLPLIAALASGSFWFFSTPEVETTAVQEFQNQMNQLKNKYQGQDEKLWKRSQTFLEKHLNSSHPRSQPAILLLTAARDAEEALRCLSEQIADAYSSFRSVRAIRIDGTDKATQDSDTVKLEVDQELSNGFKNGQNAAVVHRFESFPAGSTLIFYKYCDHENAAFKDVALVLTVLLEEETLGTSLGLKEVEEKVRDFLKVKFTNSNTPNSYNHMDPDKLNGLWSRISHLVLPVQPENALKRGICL

[20] = target: Alpha-bungarotoxin (Bungarus multicinctus) (UniProt P60615); assay: alpha-bungarotoxin binders on microarray, profiling panel, artefact control for SMM control protein annotation, biochemical, small-molecule microarray, Alexa647 label, 635/667 nm fluorescence (AID 1117); details: alpha-BTX-A647 binding fluorescence, higher = more signal
Alpha-bungarotoxin (Bungarus multicinctus), sequence (P60615 whole entry, looked up): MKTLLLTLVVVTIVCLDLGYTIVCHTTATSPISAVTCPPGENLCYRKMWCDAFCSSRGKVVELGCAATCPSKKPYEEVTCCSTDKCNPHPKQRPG

Row | SMILES | composite z-score [1] | composite z-score [2] | composite z-score [3] | z-score [4] | composite z-score [5] | composite z-score [6] | composite z-score [7] | composite z-score [8] | composite z-score [9] | composite z-score [10] | composite z-score [11] | z-score [12] | composite z-score [13] | composite z-score [14] | composite z-score [15] | composite z-score [16] | composite z-score [17] | composite z-score [18] | composite z-score [19] | composite z-score [20]
1 | C[N+](C)(C)CCCCNC(=O)[C@@H]1C[C@@H]2C(=O)N[C@@H](Cc3ccccc3)C(=O)N2[C@@H]1c1cccc(OCCO)c1 | 1.32 | -0.0907 | 0.361 | -0.379 (inactive) | 0.849 | -0.494 | -0.35 | 0.683 | 1.49 | -0.15 | -1.03 | -0.759 | 0.633 | -0.985 | 0.18 | -0.178 | -0.0146 | -0.12 | 0.0849 | -0.671
2 | [N-]=[N+]=NCc1ccccc1[C@@H]1OC(c2ccc(OCCCO)cc2)=N[C@]1(Cc1ccccc1)C(N)=O | 1.01 | 0.758 | 0.864 | -1.16 (inactive) | 1.42 | 1.3 | -0.592 | 0.881 | -0.117 | 0.857 | 1.45 | -1.3 | -0.33 | 2.2 | 1.02 | -0.0286 | 0.365 | 1.14 | -0.402 | 2.14
3 | O=C1C[C@@](C(=O)NCCN2CCOCC2)(c2ccc([N+](=O)[O-])cc2)[C@@H](c2ccc(CO)cc2)N1CC12CC3CC(CC(C3)C1)C2 | 0.866 | 0.104 | 0.638 | 2.36 (inactive) | 1.22 | 1.32 | 0.86 | 1.3 | 0.912 | 0.403 | 1.47 | -3.14 | 0.745 | 1.06 | -0.0933 | -0.0445 | -0.16 | -0.377 | 0.651 | 1.7
4 | C#C[C@H](O[Si](C#Cc1ccc(Oc2ccccc2)cc1)(C(C)C)C(C)C)c1ccccc1 | 1.39 | 0.629 | 0.0024 | -0.855 (inactive) | 0.406 | 0.639 | 0.144 | 0.563 | -0.0522 | -0.0811 | 0.922 | -1.73 | 0.764 | -0.355 | -0.571 | -0.0519 | -0.248 | -0.244 | 0.692 | 0.495
5 | O=C1C[C@@](C(=O)NC2CC2)(c2ccc([N+](=O)[O-])cc2)[C@@H](c2ccc(CO)cc2I)N1C1CCCCC1 | 1.02 | 0.666 | -0.0524 | -0.497 (inactive) | 1.19 | 0.931 | 0.414 | 1.25 | 0.486 | 0.245 | 1.43 | -1.97 | 0.434 | 0.581 | -0.183 | -0.101 | 0.0756 | 0.217 | 0.388 | 1.24
6 | COC(=O)[C@H](Cc1ccccc1)N1CC2=C[C@@H](C3CC3)n3c(=O)n(C)c(=O)n3[C@H]2[C@@H]1[C@@H](O)Cc1ccccc1 | 0.711 | -0.412 | -0.5 | -0.515 (inactive) | 0.617 | 0.658 | 0.217 | 0.868 | 0.312 | 0.289 | 1.35 | -1.08 | 0.41 | -0.319 | 0.0057 | -0.0718 | -0.0035 | 0.0121 | 0.685 | -0.0518
7 | COC(=O)[C@@]1(Cc2ccc(OC)cc2)[C@H]2c3cc(C(=O)N(C)C)n(Cc4ccccn4)c3C[C@H]2CN1C(=O)c1ccccc1 | 1.04 | 1.2 | 1.36 | -1.71 (inactive) | -0.024 | -0.305 | -0.627 | -0.317 | -0.659 | -1.71 | -0.0851 | -0.741 | -0.479 | 2.86 | 1.41 | 0.0859 | 0.645 | 1.86 | 3.05 | 1.13
8 | C=CCC(OC(C)=O)[C@@H]1[C@@H](N(Cc2cccc3ccccc23)C(=O)c2ccc(-c3ccccc3)cc2)c2cc(OCCCO)ccc2N1C(=O)c1ccc2ccccc2c1 (stereo not given in full) | -0.101 | 0.25 | 0.357 | -0.157 (inactive) | 0.0842 | 0.293 | 0.24 | 0.476 | -0.601 | 1.28 | 0.564 | 0.098 | -0.164 | 0.268 | 0.544 | -0.0196 | -0.0709 | 0.223 | 0.923 | -0.0516
9 | C=CCNC(=O)[C@@H]1[C@H]2C(=O)O[C@H](c3ccccc3)[C@H](c3ccccc3)N2[C@H](c2ccc(OCCO)cc2)[C@@]12C(=O)Nc1ccc(C#CCC(C(=O)OC)C(=O)OC)cc12 | 1.7 | 0.264 | 0.171 | -0.646 (inactive) | 1.23 | 1.27 | -0.122 | 0.753 | 0.335 | 0.614 | 0.637 | -2.18 | 0.608 | 0.263 | -0.224 | 0.105 | 0.147 | 0.914 | 1.19 | 1.8
10 | C=CC[C@@]1(C(=O)NCCN2CCOCC2)N=C(c2ccc(OCCCO)cc2)O[C@@H]1c1ccccc1N=[N+]=[N-] | 0.241 | 1.09 | 1.03 | -0.656 (inactive) | 0.0038 | -0.142 | 0.539 | 0.255 | -0.0358 | 1.72 | 0.446 | -1.23 | 0.187 | 1.26 | 0.581 | -0.1 | -0.215 | -0.0119 | 1.76 | 0.841
11 | CC1(C)[C@@H]2CC(C(O)C3C=CC4C(=O)N(c5ccccc5)C(=O)C4N3Nc3ccc([N+](=O)[O-])cc3)=C[C@H]1C2 (stereo not given in full) | 0.966 | 0.217 | 0.648 | -0.547 (inactive) | 1.11 | 1.34 | 0.604 | 1.38 | -0.104 | 0.482 | 1.4 | -1.56 | 0.492 | 1.69 | 0.691 | 0.0718 | 0.0326 | 0.902 | 0.561 | 1.67
